This is an account of results in PubChem BioAssay (Tox21).

Assay [1] is described as follows: A CellTox Green Cytotoxicity Assay to monitor cytotoxicity in HepG2 cells - 0 hour (AID 1224882). Further: nearly all actives have a fitted effect of over 35% in size. Put shortly:
(§1)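 Real-time, homogeneous cytotoxicity readout: dead-cell DNA staining by CellTox Green in HepG2 monolayers, fluorescence measured at timed intervals up to 40 h of continuous compound exposure.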

Assay [2] in a line: A CellTox Green Cytotoxicity Assay to monitor cytotoxicity in HepG2 cells - 32 hour (AID 1224883). Further: nearly all actives have a fitted effect of over 50% in size. Further: potency means the concentration at half of the fitted maximal effect. The procedure, abridged: as §1
Assay [3] is described as follows: A CellTox Green Cytotoxicity Assay to monitor cytotoxicity in HEK293 cells - 8 hour (AID 1224884). Further: nearly all actives have a fitted effect of over 35% in size. Put shortly: (§2)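 Cytotoxicity was tracked continuously in HEK293 cells by a DNA-binding dye excluded from viable cells. Compounds were transferred in DMSO 5 h after seeding; fluorescence was recorded at intervals up to 40 h.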
Assay [4] is described as follows: qHTS RealTime-Glo MT Cell Viability Assay in HepG2 cells - 16 hour (AID 1224885). Further: nearly all actives have a fitted effect of over 50% in size. Put shortly:
(§3)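 Viability was tracked continuously by NanoLuc luminescence from prosubstrate reduced by living HepG2 cells, at successive time points over 40 h of compound exposure. Cells with reagent were preincubated 5 h at 37 °C before compound addition.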

A short description of assay [5]: qHTS RealTime-Glo MT Cell Viability Assay in HEK293 cells - 24 hour (AID 1224886). Further: nearly all actives have a fitted effect of over 50% in size. Further: potency means the concentration at half of the fitted maximal effect. The procedure, abridged:
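Viability tracked continuously by luminescence as live cells reduce a prosubstrate for NanoLuc; HEK293 cells preincubated 5 h, compound-treated at 37 C, and read at 0, 8, 16, 24, 32 and 40 h.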
(In general: qHTS replaces the single test concentration by a dilution series.)

Assay [6] is described as follows: qHTS RealTime-Glo MT Cell Viability Assay in HEK293 cells - 8 hour (AID 1224887). Further: top concentration of the series differs between compounds; nearly all actives have a fitted effect of over 50% in size. The procedure, abridged:
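Nonlytic bioluminescent viability monitoring. HEK293 at 600 cells/well with reagent; 5 h settle; compound transfer by pintool; plates held at 37 C and read at set time points.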

Assay [7] can be described thus: A CellTox Green Cytotoxicity Assay to monitor cytotoxicity in HEK293 cells - 16 hour (AID 1224888). Further: nearly all actives have a fitted effect of over 35% in size. Put shortly: as §2
A short description of assay [8]: qHTS RealTime-Glo MT Cell Viability Assay in HepG2 cells - 0 hour (AID 1224889). Further: nearly all actives have a fitted effect of over 50% in size. Further: potency means the concentration at half of the fitted maximal effect. The procedure, abridged: as §3
A short description of assay [9]: A CellTox Green Cytotoxicity Assay to monitor cytotoxicity in HepG2 cells - 8 hour (AID 1224890). Further: nearly all actives have a fitted effect of over 45% in size. Put shortly: as §1
Assay [10] is described as follows: qHTS assay to identify small molecule antagonists of the estrogen receptor alpha (ER-alpha) signaling pathway using the BG1 cell line in the presence of 0.1 nM 17-beta-estradiol - cell viability counter screen (AID 1259241). Further: nearly all actives have a fitted effect of over 40% in size. Further: potency means the concentration at half of the fitted maximal effect. The procedure, abridged:
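Estradiol-stimulated (0.1 nM) VM7Luc4E2 cells exposed to compounds 22 hr; viability measured by fluorescence of cleaved CellTiter-Fluor substrate after 30 min.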

A number with no mark means an inactive call. Results filed as inconclusive are left out. Active and inactive are the calls of the source. The call rests on the fitted dose curve; in most records, active means well fitted curve in the direction sought with a large enough effect in the repeat runs; inconclusive means weak or mixed curves; inactive means no such curve, though single readings can be large; an effect the other way counts as inactive or inconclusive.

Turning to `CN(N=O)c1ccc([N+](=O)[O-])cc1`, the Potency result in assay [1], in assay [3], in assay [4], in assay [5], in assay [6] and in assay [7] was “inactive” in each case. Also, the Potency result in [8], in [9] and in assay [10] was “inactive” throughout. In assay [2], the Potency was 43.6 µM (active).
With `CCOP(=S)(Oc1ccc([N+](=O)[O-])cc1)c1ccccc1` (stereo not drawn), the Potency result in [1], in [2], in assay [3], in assay [4], in assay [5] and in [6] was “inactive” in each case. Besides, the Potency result in assay [7], in [8], in assay [9] and in assay [10] was “inactive” in each case.
Regarding `N#C/C(N)=C(/N)C#N`, the Potency entry in [1], in [2], in [3], in assay [4], in assay [5] and in [6] was “inactive” throughout. For the same compound, the Potency entry in assay [7], in assay [8], in assay [9] and in assay [10] was “inactive” in each case.
With `O=C(O)COc1ccc(Cl)cc1`, the Potency entry in [1], in [2], in [3], in assay [4], in assay [5] and in assay [6] was “inactive” each time. Further, the Potency result in assay [7], in assay [8], in assay [9] and in [10] was “inactive” each time.
As to `[O-][Cl+]O`, the Potency result in [1], in [2], in assay [3], in [4], in assay [5] and in [6] was “inactive” throughout. The Potency result in assay [7], in [8], in [9] and in assay [10] was “inactive” throughout.
Turning to `CC(Cl)C(C)Cl` (stereo not drawn), the Potency entry in assay [1], in assay [2], in assay [3], in [4], in assay [5] and in assay [6] was “inactive” each time. Further, the Potency result in assay [7], in assay [8], in assay [9] and in [10] was “inactive” throughout.
`COc1c(C(C)(C)C)cc([N+](=O)[O-])c(C)c1[N+](=O)[O-]`: the Potency result in assay [1], in assay [2], in [3], in assay [4], in [5] and in assay [6] was “inactive” each time. In addition, the Potency result in [7], in [8], in [9] and in assay [10] was “inactive” throughout.
As for `COC1=CC(=O)O[C@@H](CCc2ccccc2)C1`, the Potency result in [1], in [2], in assay [3], in [4], in [5] and in assay [6] was “inactive” throughout. For the same compound, the Potency entry in assay [7], in assay [8] and in assay [9] was “inactive” in each case.
Take `CC(Cl)Cl`: the Potency result in [1], in [2], in assay [3], in assay [4], in [5] and in [6] was “inactive” in each case. Moreover, the Potency entry in assay [7], in assay [8], in assay [9] and in assay [10] was “inactive” throughout.
As to `O=C(NC(=O)c1c(F)cccc1F)Nc1ccc(OC(F)(F)C(F)OC(F)(F)F)c(Cl)c1` (stereo not drawn), the Potency result in assay [1], in [2], in assay [3], in assay [4], in [5] and in assay [6] was “inactive” in each case. The Potency entry in [7], in [8], in assay [9] and in assay [10] was “inactive” each time.
Regarding `Clc1cccc(SC2CCNCC2)n1`, the Potency entry in assay [1], in [2], in [3], in [4], in assay [5] and in assay [6] was “inactive” each time. Also, the Potency result in assay [7], in assay [8], in assay [9] and in assay [10] was “inactive” each time.
With `O=C(NCc1cccnc1)Nc1ccc([N+](=O)[O-])cc1`, the Potency entry in assay [1], in [2], in assay [3], in assay [4], in [6] and in assay [7] was “inactive” throughout. Moreover, the Potency entry in [8] and in assay [10] was “inactive” each time. Also, the Potency in assay [5] was 49 µM (active).
For `c1ccoc1`, the Potency entry in [1], in [2], in assay [3], in assay [4], in assay [5] and in assay [6] was “inactive” in each case. Also, the Potency entry in [7], in assay [8] and in [10] was “inactive” in each case.
As to `O=C(CBr)Nc1ccc(Cl)cc1C(=O)c1ccccc1F`, the Potency entry in [1], in assay [2], in [3], in assay [4], in assay [5] and in assay [6] was “inactive” each time. In addition, the Potency result in assay [7], in assay [8] and in assay [10] was “inactive” throughout.
Regarding `CC/C(=N\OC/C=C/Cl)C1=C(O)CC(C2CCOCC2)CC1=O` (stereo not drawn), the Potency result in [1], in [2], in assay [3], in assay [4], in assay [5] and in assay [6] was “inactive” each time. The Potency entry in assay [8], in [9] and in assay [10] was “inactive” in each case.
As for `O=S1(=O)OC(c2cc(Br)c(O)c(Br)c2)(c2cc(Br)c(O)c(Br)c2)c2ccccc21`, the Potency entry in [1], in assay [2], in assay [3], in [4], in [5] and in assay [6] was “inactive” each time. Besides, the Potency entry in assay [7] and in assay [9] was “inactive” throughout. Besides, the Potency in [8] is 6.34 µM (active); in assay [10], 14.1 µM (active).
For the compound `CCCCCC[N+](=O)[O-]`, the Potency result in [1], in assay [2], in assay [3], in assay [4], in assay [5] and in assay [6] was “inactive” in each case. The Potency result in assay [7], in [8], in [9] and in [10] was “inactive” throughout.
Consider `Cc1cc(=O)[nH]o1`, for which the Potency entry in assay [1], in assay [2], in assay [3], in assay [4], in [5] and in [6] was “inactive” in each case. Further, the Potency result in [7], in [8], in assay [9] and in [10] was “inactive” throughout.
With `O=NN1CCNCC1`, the Potency entry in assay [1], in assay [2], in assay [3], in assay [4], in assay [5] and in assay [6] was “inactive” each time. Besides, the Potency result in assay [7], in assay [8], in assay [9] and in [10] was “inactive” in each case.
`CCOC(=O)COc1cc(-c2nn(C)c(OC(F)F)c2Cl)c(F)cc1Cl`: the Potency result in [1], in assay [2], in assay [3], in assay [4], in [5] and in assay [6] was “inactive” each time. Also, the Potency entry in [7], in assay [8] and in assay [10] was “inactive” in each case.
Consider `CCCCCCC#N`, for which the Potency result in assay [1], in assay [2], in assay [3], in [4], in [5] and in assay [6] was “inactive” in each case. In addition, the Potency result in assay [7], in [8] and in assay [10] was “inactive” in each case.
Regarding `C=CCC1([C@H](C)CCC)C(=O)NC(=O)NC1=O`, the Potency result in assay [1], in assay [2], in assay [3], in [4], in assay [5] and in assay [6] was “inactive” each time. In addition, the Potency entry in assay [7], in assay [8], in [9] and in [10] was “inactive” in each case.
With `O=Cc1ccc(Cl)cc1Cl`, the Potency result in assay [1], in [2], in [3], in [4], in assay [5] and in assay [6] was “inactive” throughout. The Potency result in [7], in assay [8], in assay [9] and in [10] was “inactive” throughout.
As for `Clc1cccc2ccccc12`, the Potency entry in assay [1], in assay [2], in assay [3], in assay [4], in [5] and in [6] was “inactive” each time. Further, the Potency entry in [7], in [8], in assay [9] and in assay [10] was “inactive” throughout.
